Compound activity: PubChem BioAssay, The Scripps Research Institute Molecular Screening Center
The list is not random: actives were taken first. Their share in the collection is about 5.7%.
hgDAF12 agonist = activates the H. glycines DAF-12 receptor ligand-binding domain. HEK293 GAL4-hgDAF12 UAS-luciferase reporter, agonist luminescence; normalized to butyrate control. activation, % at 6.8 µM. 1.8% of 370,000 active;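 active = activation above a cutoff set at the mean of all screened compounds plus 3 SD, cut at about 10% in these data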;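 note: 0% = DMSO wells and 100% = sodium butyrate wells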
AHR act = human AHR activation. 2.5% of 320,000 active. activation, % at 5 µM. AHR-responsive luciferase reporter cells, luminescence; in the data active = activation above about 47%;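 note: 0% = vehicle wells and 100% = reference agonist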
Target sequence (P35869 whole entry, looked up): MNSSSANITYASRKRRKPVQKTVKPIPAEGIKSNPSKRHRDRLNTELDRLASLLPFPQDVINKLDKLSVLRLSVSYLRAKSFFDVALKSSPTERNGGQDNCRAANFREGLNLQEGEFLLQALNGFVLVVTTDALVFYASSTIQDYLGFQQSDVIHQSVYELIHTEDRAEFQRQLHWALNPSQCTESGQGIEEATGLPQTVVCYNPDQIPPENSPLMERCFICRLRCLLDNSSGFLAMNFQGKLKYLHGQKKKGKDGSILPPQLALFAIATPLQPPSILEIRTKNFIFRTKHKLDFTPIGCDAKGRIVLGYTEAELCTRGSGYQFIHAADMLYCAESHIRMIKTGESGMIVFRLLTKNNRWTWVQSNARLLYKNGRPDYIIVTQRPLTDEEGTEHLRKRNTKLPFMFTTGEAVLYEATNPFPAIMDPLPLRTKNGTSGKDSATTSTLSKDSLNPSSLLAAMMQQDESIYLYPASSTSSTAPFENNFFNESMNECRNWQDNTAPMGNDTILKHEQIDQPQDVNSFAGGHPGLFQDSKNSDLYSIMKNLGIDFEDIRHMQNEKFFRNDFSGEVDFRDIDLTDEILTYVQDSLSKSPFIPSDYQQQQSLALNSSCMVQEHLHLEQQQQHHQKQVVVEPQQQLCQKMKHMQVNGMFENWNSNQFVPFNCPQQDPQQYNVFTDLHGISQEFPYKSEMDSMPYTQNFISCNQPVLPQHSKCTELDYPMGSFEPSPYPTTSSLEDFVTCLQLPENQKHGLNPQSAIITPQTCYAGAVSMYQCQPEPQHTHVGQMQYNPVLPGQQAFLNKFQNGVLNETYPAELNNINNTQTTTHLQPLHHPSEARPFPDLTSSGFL
ssDAF12 agonist = S. stercoralis DAF-12 activation, primary screen | HEK293 ssDAF-12/GRIP1 lit1-tk-luc reporter, luminescence; % of 3 µM dafachronic acid response | activation, % at 6.8 µM | 1% of 370,000 active | AID 652126;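 active = activation above the mean over all tested compounds plus 3 SD, cut at about 0.9% in these data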;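 note: 0% = DMSO-only wells and 100% = 3 µM delta7-dafachronic acid wells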
DAX1 inh-1 = inhibits human nuclear receptor DAX1 | 0.99% of 340,000 active | inhibition, % at 6.75 µM | AID 504766 | HEK293 Gal4-DAX1 luciferase reporter, luminescence;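 active = inhibition above the mean over all tested compounds plus 3 SD, cut at about 4.2% in these data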;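 note: 0% = DAX1-transfected cells with DMSO and 100% = empty-vector control cells with DMSO; inhibition shows as a rise in luminescence from relieved DAX1 repression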
hcDAF-12 act = H. contortus DAF-12 activation, primary screen; HEK293 hcDAF-12 lit1-tk-luc reporter, luminescence; 0% DMSO, 100% Δ7-dafachronic acid; activation, % at 6.8 µM; 1.4% of 370,000 active;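 active = activation above the mean of all tested compounds plus 3 SD, cut at about 5.5% in these data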;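 note: 100% = response to 3 µM Δ7-dafachronic acid high control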
DAX1 inh-2 = DAX1 (NR0B1) inhibition, primary screen | HEK293T StAR-luciferase reporter, SF-1/DAX-1 repression relief | inhibition, % at 6.8 µM | AID 652010 | 1.1% of 370,000 active;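 active = inhibition above the mean over all tested compounds plus 3 SD, cut at about 3.6% in these data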;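 note: 0% = DAX-1 cells with DMSO and 100% = cells lacking DAX-1 with DMSO; higher inhibition means more luminescence from relief of DAX-1 repression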
hgDAF12 conf = confirmation of H. glycines DAF-12 agonists | shares compounds with hgDAF12 agonist | HEK293 GAL4-hgDAF12 luciferase reporter, agonist mode; percent of butyrate response | activation, % at 6.8 µM | 80% of 3,300 active;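 active = mean activation over triplicate wells above the hit cutoff derived from the earlier primary screen, cut at about 11% in these data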;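 note: 0% = DMSO low control and 100% = 2 mM sodium butyrate high control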
LXRb DAF12 ctr = counter-screen for DAF-12 agonists: agonists of human LXR-beta. HEK293 Gal4-LXR luciferase reporter, 24 h. activation, % at 6.8 µM. shares compounds with hgDAF12 agonist. 3,300 tested, under 10 active;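 active = mean activation of the triplicate above a set limit carried over from the primary screen, none filed active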
The depositor's hits bear a star; · = no result shown.

SMILES | hgDAF12 agonist | AHR act | ssDAF12 agonist | DAX1 inh-1 | hcDAF-12 act | DAX1 inh-2 | hgDAF12 conf | LXRb DAF12 ctr
O=C(CCN1CCCCC1)c1ccccc1 | 2 | 0 | -2 | -1 | 4 | 1 | · | ·
Nc1nc(Nc2ccccc2F)sc1C(=O)c1ccccc1 | 19* | 10 | -1 | 2 | 3 | 0 | 19* | 1
O=C(Nc1ccc2sccc2c1)c1cccc(N2C(=O)CCC2=O)c1 | 17* | 20 | 0 | 1 | 2 | 4.2* | 13* | 0
O=C(N/N=C/c1c(F)c(F)c(F)c(F)c1F)c1ccc(Cn2cc(Br)cn2)o1 | -2 | 6 | -1 | 1 | -1 | 0 | · | ·
N#CC1CC(c2ccccc2)=NN1c1ccccc1[N+](=O)[O-] (configuration not stated) | 16* | 44 | 0 | 1 | 4 | 1 | 13* | 0
O=C(N/N=C/c1sc(=O)n(-c2ccccc2)c1Cl)c1ccccc1 | 24* | 1 | 0 | 0 | 2 | 0 | 16* | 1
O=C(Nc1ccccc1)c1cc2ccccc2c(=O)s1 | 18* | 18 | -1 | 2 | 4 | 2 | 14* | 1
Nc1ccc2nc(C(F)(F)F)[nH]c2c1 | 3 | 14 | -1 | 2 | 2 | 0 | · | ·
COc1ccc(C)cc1Nc1nc(-c2ccccc2O)nc2ccccc12 | -2 | 19 | 1 | 0 | 5 | 0 | · | ·
COc1ccc(-c2cn(-c3cccc(C)c3)c(=O)[nH]2)cc1OC | 6 | 7 | -1 | 1 | 0 | 2 | · | ·
Cc1ccc(N2CCN(C(=O)c3cn(CC4CCCCC4)nn3)C(C)C2)cc1 (configuration not stated) | 15* | 16 | 1.0* | 1 | 2 | 4.3* | 13* | 1
CCC/C=N/NC(=O)c1cccc(Br)c1 | 14* | 2 | -1 | 1 | -1 | 0 | 3 | 0
CC(C)(C)c1ccc(NC(=O)c2ccc(=O)[nH]n2)cc1 | 17* | 9 | 0 | 5.6* | 5 | 2 | 14* | 1
COc1ccccc1NS(=O)(=O)c1cccc(NC(=O)c2cc3ccccc3oc2=O)c1 | 16* | 5 | 0 | 2 | 5 | 3 | 13* | 0
CCOc1ccc(NC(=O)CN(C)C(=O)CCc2nc3ccccc3c(=O)[nH]2)cc1OCC | 1 | · | -1 | 0 | 0 | 0 | · | ·
Cc1ccc(C(=O)NC(C#N)=C(Cl)Cl)cc1 | -7 | · | -2 | · | -4 | -3 | · | ·
O=C(Cc1csc(Nc2nc(=S)[nH]c3ccccc23)n1)NCc1ccc(Cl)cc1 | · | 26 | · | 0 | · | · | · | ·
COc1ccc([N+](=O)[O-])cc1CN1CCN(c2ncc(Cc3ccccc3)cn2)CC1 | 2 | · | -1 | · | -1 | -1 | · | ·
Cc1ccc(-c2nc(C#N)c(NCc3ccco3)o2)cc1 | 14* | 27 | 0 | 3 | 1 | 2 | 16* | 0
Cc1ccc(CONC(=O)c2ccccc2Cl)cc1 | 6 | · | 0 | 0 | 1 | 1 | · | ·
CCN(CC)c1ccc(/C=N/NC(=O)c2cnccn2)cc1 | 18* | · | 0 | 0 | 1 | 0 | 18* | 0
COc1cccc(/C=N/n2cnc3ccccc32)c1OC | 14* | 3 | 0 | 2 | 4 | 3 | 14* | 1
CCCn1nc2cc(C(=O)N(CC)c3ccc(OC)cc3)ccc2c1OCC | 0 | 9 | -1 | 1 | -1 | 0 | · | ·
Cc1cc(C)c2cccc(NC(=S)NC(=O)c3ccccc3)c2n1 | -1 | 45 | -1 | 0 | 1 | 0 | · | ·
Cc1ccc(/C=N/NC(=O)c2ccccn2)s1 | 15* | 34 | 0 | 1 | 4 | 3 | 14* | 1
SMILES | hgDAF12 agonist | AHR act | ssDAF12 agonist | DAX1 inh-1 | hcDAF-12 act | DAX1 inh-2 | hgDAF12 conf | LXRb DAF12 ctr
O=C1Nc2ccccc2Oc2cc([N+](=O)[O-])ccc21 | -3 | 16 | -1 | 0 | 1 | -2 | · | ·
Cc1cccc(Nc2nc(-c3c(C)nc4ccccn34)cs2)c1 | -5 | -4 | -3 | -3 | -4 | -3 | · | ·
CCN1CCN(C(=O)c2ccc(-c3nc4ccccc4s3)s2)CC1 | 17* | 1 | 1 | 2 | 4 | 4.3* | 11* | 1
O=C(N/N=C/c1cn(-c2ccccc2)nc1-c1cc2ccccc2o1)c1c[nH]c2ccccc12 | 19* | 109* | 1 | 1 | 4 | 2 | 13* | 1
Cc1ccc(Cl)cc1Nc1nc(-c2sc(NC(=O)c3ccco3)nc2C)cs1 | 0 | 28 | -2 | -1 | -2 | 0 | · | ·
CC(C)Nc1nc(-c2cccnc2)nc(-c2ccccc2)c1C#N | 2 | 12 | -1 | 2 | -3 | -1 | · | ·
C=CCNC(=O)COc1ccccc1C#N | 6 | 1 | -2 | 0 | 1 | 1 | · | ·
Cc1cc(C(=O)Nc2ccc3c(c2)OCCO3)ccc1[N+](=O)[O-] | 18* | -3 | 1 | -4 | 5 | 3 | 12* | 1
Cc1ccc(-c2cn3cccnc3n2)cc1NC(=O)c1ccc(Br)o1 | -1 | 11 | -2 | 1 | -3 | -1 | · | ·
O=C(O)c1ccccc1NC(=O)c1cc(-c2ccccc2)nc2ccccc12 | 1 | -1 | -1 | -1 | -1 | 0 | · | ·
O=c1[nH]nnc2c1cnn2-c1ccccc1 | -1 | · | -1 | 4 | -2 | -1 | · | ·
CCCCc1ccc2nc(NC(=O)c3ccco3)sc2c1 | 22* | · | 0 | · | 5 | · | 19* | 1
COc1ccc(-c2nc3c4ccccc4ccn3c2CC2CCCCC2)cc1OC | 6 | · | -1 | · | 5 | 0 | · | ·
CN=c1scc(-c2ccccc2F)n1/N=C(\C)c1cccnc1 | 15* | 78* | 0 | 2 | 4 | 3 | 12* | 1
Cn1c(SCc2ccccc2Cl)nc2ccccc21 | 14* | -1 | 0 | 3 | 2 | 3 | 15* | 1
COC(=O)C(C)Sc1nc2c([nH]c3ccccc32)c(=O)n1C (configuration not stated) | 2 | 26 | 0 | 0 | 3 | 0 | · | ·
CCCCN(C(=O)c1cccc(N2C(=O)c3ccccc3C2=O)c1)c1c(N)n(CC(C)C)c(=O)[nH]c1=O | -3 | 0 | -1 | -1 | -1 | 1 | · | ·
CCN(c1ccccc1)S(=O)(=O)c1ccc(OC)c(NC(=O)C2=NN(c3ccccc3)C(=O)CC2)c1 | -2 | · | -1 | -1 | 0 | -3 | · | ·
CC(=O)Nc1cccc(C(=O)N/N=C/c2cccnc2)c1 | 4 | 12 | 0 | 2 | 0 | 0 | · | ·
O=c1cc(-c2ccc(O)cc2)oc2cc(O)cc(O)c12 | 18* | 10 | -1 | 2 | 0 | 3.8* | 10 | 1
